Rows were chosen to be rich in hits. Some 3.4% of all compounds tested hit in one or more screens of this group.
PAFAH1B3 FP inh: inhibitors of human PAFAH1B3; Q15102; recombinant PAFAH1B3, FP-rhodamine probe, fluorescence polarization; inhibition, % at 3.39 µM; 0.28% of 340,000 active;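 active = inhibition above the screen-wide average of all tested compounds plus 3 SD, cut at about 25% in these data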;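 note: 0% = enzyme with DMSO only and 100% = wells lacking PAFAH1B3 protein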
Target sequence (Q15102 whole entry, looked up): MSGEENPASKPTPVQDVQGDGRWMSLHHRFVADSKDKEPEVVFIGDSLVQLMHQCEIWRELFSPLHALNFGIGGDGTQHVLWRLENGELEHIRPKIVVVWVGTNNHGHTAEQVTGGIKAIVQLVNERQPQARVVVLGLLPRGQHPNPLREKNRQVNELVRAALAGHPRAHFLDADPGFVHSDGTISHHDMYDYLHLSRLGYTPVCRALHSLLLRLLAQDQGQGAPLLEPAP
PP1 inh: PP1-alpha (human) inhibition in PP5 counter-screen; P62136; purified PP1alpha, OMFP fluorescence; inhibition, % at 6.7 µM; 0.9% of 320,000 active;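 active = inhibition above the mean inhibition of all tested compounds plus 3 SD, computed separately for each screening campaign, cut at about 15% in these data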
pPAFAH inh: inhibitors of human plasma PAF acetylhydrolase (pPAFAH); inhibition, % at 3.39 µM; 1.5% of 330,000 active; AID 463082; Q13093; recombinant pPAFAH, FP-rhodamine probe fluorescence polarization;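 active = inhibition above the mean inhibition across the screen plus 3 SD, cut at about 25% in these data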;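 note: inhibitors block binding of the rhodamine activity-based probe so polarization drops; 0% = enzyme with DMSO and 100% = wells lacking pPAFAH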
Target sequence (Q13093 whole entry, looked up): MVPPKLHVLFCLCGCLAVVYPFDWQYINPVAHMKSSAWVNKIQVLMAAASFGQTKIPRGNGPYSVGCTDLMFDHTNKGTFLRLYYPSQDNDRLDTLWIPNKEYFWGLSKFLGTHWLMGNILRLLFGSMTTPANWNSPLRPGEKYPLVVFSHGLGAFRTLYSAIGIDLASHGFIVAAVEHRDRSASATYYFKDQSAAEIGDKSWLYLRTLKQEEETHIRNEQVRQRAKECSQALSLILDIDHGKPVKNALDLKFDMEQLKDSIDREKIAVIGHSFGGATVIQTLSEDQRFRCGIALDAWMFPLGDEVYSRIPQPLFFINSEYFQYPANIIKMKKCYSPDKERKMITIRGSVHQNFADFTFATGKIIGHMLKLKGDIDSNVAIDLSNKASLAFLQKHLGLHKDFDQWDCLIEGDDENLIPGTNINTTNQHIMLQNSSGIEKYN
PAFAH2 inh: inhibitors of human PAFAH2; Q99487; recombinant PAFAH2, FP-rhodamine activity probe, fluorescence polarization; inhibition, % at 3.39 µM; 0.99% of 340,000 active; AID 492956;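 active = inhibition above the mean over all tested compounds plus 3 SD, cut at about 30% in these data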;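 note: inhibitors block probe labeling of enzyme so polarization drops; 0% = enzyme with DMSO and 100% = wells lacking PAFAH2 protein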
PP5 primary: inhibitors of human protein phosphatase 5 (PP5). P53041. purified PP5c, OMFP substrate fluorescence. inhibition, % at 6.7 µM. 0.18% of 320,000 active. AID 1987;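 active = inhibition above the campaign's mean inhibition across all tested compounds plus 3 SD, cut at about 9.5% in these data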;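 note: 0% = DMSO only and 100% = 100 µM cantharidin control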
PAFAH1B2 inh: PAFAH1B2 (human) inhibition. recombinant PAFAH1B2, FP-rhodamine activity probe, fluorescence polarization. 1.2% of 340,000 active. inhibition, % at 3.39 µM. P68402;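 active = inhibition above the mean of all tested compounds plus 3 SD, cut at about 24% in these data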;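 note: 0% = enzyme with DMSO and 100% = wells lacking PAFAH1B2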
PP1 confirm: confirmation of human PP1 phosphatase inhibitors. shares compounds with PP1 inh. purified PP1alpha, OMFP substrate fluorescence. inhibition, % at 6.7 µM. 52% of 1,900 active. AID 2358;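 active = mean PP1 inhibition above a set limit taken from the earlier primary screen, cut at about 15% in these data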
PP5 counter: inhibits human PP5 phosphatase in PP1 counter-screen | shares compounds with PP1 inh | purified PP5c, OMFP fluorescence | inhibition, % at 6.7 µM | 4% of 1,900 active;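 active = mean PP5 inhibition over triplicate wells above about 9.5% taken from the earlier PP1 screen, limit read from the data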
Numbers without * were called inactive; / = not tested or not shown.

SMILES | PAFAH1B3 FP inh | PP1 inh | pPAFAH inh | PAFAH2 inh | PP5 primary | PAFAH1B2 inh | PP1 confirm | PP5 counter
Cc1nc(Nc2cnc(/C=C/c3cc(C(=O)Nc4cccc(C(F)(F)F)c4)ccc3C)cn2)cc(N2CCNCC2)n1 | / | 23* | 1 | / | 2 | / | -6 | -2
Cc1cccc(CSc2nc3c(c(=O)[nH]2)CCC3)c1 | -5 | -4 | 20 | 14 | 0 | 0 | / | /
COc1cccc(/C=N/Nc2nc(Nc3ccccc3)nc(-n3nc(C)cc3C)n2)c1O | 10 | 35* | 10 | -7 | 11* | 6 | 36* | 3
O=c1cc(-c2ccccc2)cc(-c2ccccc2)n1CCCO | 6 | 19* | 24 | -2 | -10 | 1 | -4 | -7
COc1ccccc1NS(=O)(=O)c1cc(-c2cc(C)no2)ccc1OC | 15 | -3 | 1 | 7 | 1 | 4 | / | /
Cc1ccc(-n2c(SCC(=O)N/N=C/c3c(C)nn(-c4ccccc4)c3C)nc3ccccc3c2=O)cc1 | 2 | 1 | -3 | -9 | 1 | 1 | / | /
CC(C)CC(=O)Nc1ccc(C(=O)Cn2nc(C(=O)O)c3ccccc3c2=O)cc1 | -2 | 20* | 4 | 0 | 2 | 0 | 23* | 0
COC(=O)CCC(=O)OC1(C)C(=O)C2=CN(c3ccc(OC)cc3)C(c3ccc(OC)cc3)=CC2=C(Br)C1=O (stereo not drawn) | 6 | 20* | 22 | 7 | 4 | -1 | 16* | 20*
CCc1nc2ccc(C(=O)NCCc3ccco3)cc2nc1CC | 10 | -3 | 2 | -15 | 0 | 1 | / | /
Cc1cccc(NC(=O)C(=O)NNC(=O)c2ccc(C(C)(C)C)cc2)c1 | 7 | 21* | 8 | -14 | -2 | 6 | 10 | -1
COc1ccc(S(=O)(=O)N2c3ccccc3OCC2C(C)(C)C)cc1 (stereo not drawn) | 9 | -3 | 2 | 0 | 5 | 0 | / | /
Cc1ccc(NC(=O)Cc2ccccc2Cl)cc1S(=O)(=O)N(C)C | 0 | 1 | 2 | 6 | 0 | -6 | / | /
CCOC(=O)c1cnn(-c2sc(C(=O)OCC)c(C)c2C(=O)OCC)c1N | 18 | -6 | 6 | -4 | 2 | 8 | / | /
CCOC(=O)c1sc(N2C(=O)C(O)=C(C(=O)c3ccco3)C2c2ccc(C)o2)nc1C (stereo not drawn) | 3 | 23* | 11 | 1 | 3 | 3 | 23* | 2
COc1ccc2c(Cl)c(C(=O)N/N=C/c3ccncc3)sc2c1 | -19 | 40* | -4 | -22 | 0 | -8 | 48* | -5
CCCCn1c(=O)[nH]c2nc3cc(NC(C)=O)ccc3nc2c1=O | 5 | -4 | 4 | 7 | 3 | 6 | / | /
COc1ccccc1NC(=O)COC(=O)c1cc(C)nc2ccccc12 | 7 | 1 | 1 | -5 | 1 | -6 | / | /
COC(=O)C1=CN(CC2CCCO2)C=C(C(=O)OC)C1c1ccccc1C(F)(F)F (stereo not drawn) | 6 | 0 | 6 | -6 | 2 | 0 | / | /
Cc1ccn2c(Nc3ccccc3)c(-c3ccccn3)nc2c1 | 5 | 31* | 6 | -3 | 2 | 0 | 33* | -1
O=C(Nc1nnc(-c2ccc3c(c2)CCCC3)o1)C1COc2ccccc2O1 (stereo not drawn) | 7 | 38* | 31* | 3 | 1 | 0 | 37* | 1
COc1ccc(CCNc2ncnc3cc(OC)c(OC)cc23)cc1OC | 8 | / | / | 7 | / | 5 | / | /
O=C(Cc1cccc2ccccc12)N/N=C/c1ccc2cccc(O)c2n1 | 11 | 25* | 14 | 2 | 2 | -2 | 21* | 0
CC1CC(C)CN(CC(O)COCc2ccccc2F)C1 (stereo not drawn) | 4 | 39* | 0 | 4 | -2 | 10 | -4 | -5
CCc1nnc(NC(=O)c2ccc(S(=O)(=O)N(C)Cc3ccccc3)cc2)o1 | -4 | 37* | 7 | 2 | 3 | -3 | 34* | 4
C#CCOCCOCCOCCNc1nc(N2CCN(C(=O)CCCCCCCCCCNC(=O)[C@H](CCCCN)n3cc(CCO)nn3)CC2)nc(N2CCN(C(=O)CCCCCCCCCCNC(=O)[C@H](CCCN=C(N)N)n3cc(C[C@@H](C)CC)nn3)CC2)n1 | -5 | 45* | -6 | -10 | 5 | 7 | 44* | 2
SMILES | PAFAH1B3 FP inh | PP1 inh | pPAFAH inh | PAFAH2 inh | PP5 primary | PAFAH1B2 inh | PP1 confirm | PP5 counter
O=C(/C=C/c1ccccc1)NC(=S)NNC(=O)Cc1cccs1 | 7 | 24* | 5 | 2 | -1 | 2 | 17* | -4
CC1(OC(=O)c2ccco2)C(=O)C=C2C=C(c3ccsc3)OC=C2C1=O (stereo not drawn) | / | 18* | 50* | / | 1 | / | 8 | -5
Cc1ccc(-n2nnnc2CNC(=O)c2ccc3c(c2)OCO3)cc1C | 5 | 1 | 6 | 4 | 1 | 4 | / | /
Cc1ccc(S(=O)(=O)N2CN(Cc3ccco3)c3nc4ccccc4nc32)cc1C | 3 | 1 | -1 | 1 | 3 | -6 | / | /
COC(=O)CCC(=O)OC1(C)C(=O)C=C2C=C(C3CC3)N(c3cccc(C#N)c3)C=C2C1=O (stereo not drawn) | 9 | 4 | 9 | -1 | 3 | -3 | / | /
CN(CCCCCCCCC(=O)/C=N/O)Cc1ccccc1 | 11 | -1 | 3 | 0 | -1 | 3 | / | /
Cc1cccc([N+](=O)[O-])c1NC(=O)COC(=O)C1CC2CCCC(C1)C2=O (stereo not drawn) | 6 | -1 | 3 | 9 | 1 | 3 | / | /
O=C(Oc1ccccc1)N1CCCC1 | -6 | -3 | -3 | 2 | 0 | -2 | / | /
COc1ccccc1-c1nnc(NC(=O)c2ccc(S(=O)(=O)N(C)Cc3ccccc3)cc2)o1 | / | 21* | 6 | / | 3 | / | 31* | -1
COC(=O)C(NC(=O)CCc1nnc2ccc(N3CCC(C)CC3)nn12)C(C)C (stereo not drawn) | 8 | 31* | 3 | 9 | 1 | 2 | -4 | -2
COc1ccc(NC(=O)C2C3CCC(O3)C2C(=O)O)c(C)c1 (stereo not drawn) | 1 | 62* | 3 | 1 | 65* | 3 | 12 | 27*
Cc1cc(Br)ccc1NC(=O)C1C2CCC(O2)C1C(=O)O (stereo not drawn) | 6 | 55* | 1 | 4 | 63* | 1 | 9 | 16*
CC1CCCCN1S(=O)(=O)c1ccc(C(=O)Nc2nnc(C3CC3)o2)cc1 (stereo not drawn) | 1 | 20* | 1 | 7 | 2 | 12 | 12 | -2
COc1ccc(NC(=O)C2=CC(c3ccc(C)cc3)=NS(=O)(=O)N2C)cc1 | 4 | 2 | 5 | -9 | 0 | 0 | / | /
CC(C)C[C@H](NC(=O)c1nc[nH]c1C(=O)NC(c1ccccc1)c1ccccc1)C(=O)OCc1ccccc1 | -5 | 19* | 2 | -12 | 2 | 0 | 11 | 3
CCCCC(=O)NC(c1ccc(N(CC)CC)cc1)c1ccc2cccnc2c1O (stereo not drawn) | 0 | 35* | 26* | 2 | 4 | 4 | 24* | -5
